Measured values reported in ChEMBL document CHEMBL3988442, “University of Dundee, Small-Polar-MMV Screening Library” (2021).

These compounds were tested against AMP-activated protein kinase, AMPK (Homo sapiens) (UniProt P54646+O43741+P54619+Q9UGJ0+Q9Y478+Q13131+Q9UGI9) (assay: AMP-dependent Kinase enzyme assay. An in vitro enzyme assay that detects ADP turnover that is directly proportional to AMPK activity. This uses naive AMPK that is activated during the assay with MK-8722). Conditions: 30 µM.
Type: functional
Parameters: scale not given: direction of the effect not stated beside the values

In order of rising Percent Effect:
1. Cn1nc2c(cc1=O)CN(CCc1nc3ccccc3c(=O)[nH]1)CC2  -206%
2. CN(CCCC#N)C1CCCN(Cc2noc(C3CC3)n2)C1 (stereo not drawn)  -17%
3. CCOc1cc(C)ccc1NC(=O)N(C)Cc1cnn(C)c1  -11.8%
4. CCCNC(=O)N1CCN(Cc2cc(C)no2)CC1  -8.42%
5. CCOC(=O)C1CCN(C(=O)Cn2ccc3cc(Br)ccc32)CC1  -7.58%
6. Cn1ccc(C(=O)N2CCCC(Cc3cccc4ncccc34)C2)n1 (stereo not drawn)  -6.32%
7. Cc1cnn(CCNCc2ccccc2Oc2cccnc2)c1  -5.35%
8. Cc1csc(CNC(=O)NCC(O)c2cccc(Cl)c2)n1 (stereo not drawn)  -4.44%
9. CN(C)S(=O)(=O)N1CCCC1CC(=O)c1cccs1 (stereo not drawn)  -3.98%
10. CN(C)C(=O)NC1COC2(CCN(Cc3nccn3C)CC2)C1 (stereo not drawn)  -3.63%
11. COc1ccc(CNC(=O)NCc2c(C)cc(C)[nH]c2=O)cc1  -3.13%
12. CCCS(=O)(=O)N1CCC(NC(=O)c2cc(C)c(CC)s2)CC1  -3.07%
13. Cc1cc(C(=O)NCC2COCc3c(C)nnn3C2)no1 (stereo not drawn)  -3%
14. CCC1=N[C@@]2(CC[C@@H]3CN(Cc4ccccc4F)C[C@@H]32)C(=O)N1CC  -2.64%
15. COc1cccc2c1ccn2CCC(=O)N1CCCC(C(=O)O)C1 (stereo not drawn)  -2.19%
16. Cc1nc(CN2CCCC(NCc3c(C)nc4sccn34)C2)no1 (stereo not drawn)  -2.06%
17. CC1CN(CC(=O)Nc2cccnc2)CCN1c1nccs1 (stereo not drawn)  -1.61%
18. Cc1noc(Cl)c1CCC(=O)N1CCN(c2ncccn2)CC1  -1.41%
19. Cn1ncc2c(=O)[nH]c(CN3CCCC3Cc3ccccc3)nc21 (stereo not drawn)  -0.517%
20. COCC1CN(Cc2ccc(C)o2)Cc2cn(C)nc21 (stereo not drawn)  -0.404%
21. COc1cc(CNC2CCc3nc(C(C)C)nn3C2)cc2c1OCO2 (stereo not drawn)  -0.342%
22. CCn1ccnc1CN1CCN(CCOc2ccccc2OC)CC1  -0.305%
23. CCn1cnnc1CNC(=O)N1CCC(Cc2cccnc2)CC1  -0.131%
24. Cc1ccc(CN2CCOC3(CCCN(C(=O)c4ccco4)C3)C2)s1 (stereo not drawn)  -0.0266%
25. CC(C)CCc1noc(CN2CCCN(C(=O)c3ccco3)CC2)n1  -0.00644%
26. O=S(=O)(N(Cc1ccccn1)C1CC1)N1CCCC1c1ccco1 (stereo not drawn)  0.691%
27. CN1CCC(Oc2ccc(NC(=O)c3ccccc3Br)cc2)CC1  0.999%
28. Cc1cnc(CNC(=O)NCc2cccnc2N(C)C)s1  1.02%
29. Cc1noc2nc(C3CCN(Cc4ccncc4)CC3)cc(C(F)F)c12  1.21%
30. Cc1cc(C)nc(CCNC(=O)[C@H]2CNC[C@@H](C(=O)N3CCCC3)C2)n1  2.23%
31. CCN1C[C@H]2CCN(C(=O)NC3CCCC3)CC[C@H]2S1(=O)=O  2.73%
32. COc1ccc(C(=O)N2CCC(Nc3ccc(C)nn3)CC2)c(F)c1  3.77%
33. O=C(c1cc(COc2ccc3c(c2)OCO3)[nH]n1)N1CCCC1  4.54%
34. Cc1ccc(=O)n(CC2(O)CCN(Cc3cnc(C)nc3)CC2)n1  4.75%
35. CCOCC1CN(Cc2ccoc2)Cc2nn(CC3CC3)cc21 (stereo not drawn)  4.81%
36. CS(=O)(=O)NCc1nnc2n1CCN(CC1CC1)C2  5.91%
37. Cc1ccccc1-c1cncc(C2CCN(C)CC2)n1  8.25%
38. O=C(CN1CCC(C(=O)c2cc(F)ccc2F)CC1)NC1CCCC1  13.8%
39. CCOc1cc(C)nc(N2CCN(C(=O)CC)CC2)n1  144%

The compounds below were run against Sialic acid-binding Ig-like lectin 9 (Homo sapiens) (UniProt Q9Y336) (assay: Hs-Siglec9 ALPHAscreen SOP 20170721). Conditions: 10 µM.
Parameters: scale not given: direction of the effect not stated beside the values

Sequence of Sialic acid-binding Ig-like lectin 9 (Homo sapiens) (Q9Y336 whole entry): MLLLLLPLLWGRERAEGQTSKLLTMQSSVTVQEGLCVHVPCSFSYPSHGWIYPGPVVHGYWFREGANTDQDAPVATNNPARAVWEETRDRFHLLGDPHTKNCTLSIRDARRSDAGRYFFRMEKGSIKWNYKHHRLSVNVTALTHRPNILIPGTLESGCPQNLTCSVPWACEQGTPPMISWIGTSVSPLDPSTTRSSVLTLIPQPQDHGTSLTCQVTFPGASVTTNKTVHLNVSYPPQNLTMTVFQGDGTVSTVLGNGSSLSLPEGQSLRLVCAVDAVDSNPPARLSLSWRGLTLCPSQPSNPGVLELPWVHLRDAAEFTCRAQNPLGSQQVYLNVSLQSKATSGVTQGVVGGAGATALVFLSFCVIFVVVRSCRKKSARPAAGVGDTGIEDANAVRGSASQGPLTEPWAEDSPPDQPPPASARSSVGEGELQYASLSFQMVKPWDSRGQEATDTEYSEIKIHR

In order of falling Percent Effect:
1. CCOc1cc(C)ccc1NC(=O)N(C)Cc1cnn(C)c1  16.5%
2. COCC1CN(Cc2ccc(C)o2)Cc2cn(C)nc21 (stereo not drawn)  16.5%
3. Cc1cnc(CNC(=O)NCc2cccnc2N(C)C)s1  13.8%
4. COc1ccc(CNC(=O)NCc2c(C)cc(C)[nH]c2=O)cc1  12.1%
5. CCCS(=O)(=O)N1CCC(NC(=O)c2cc(C)c(CC)s2)CC1  10.4%
6. CCOc1cc(C)nc(N2CCN(C(=O)CC)CC2)n1  10.3%
7. O=S(=O)(N(Cc1ccccn1)C1CC1)N1CCCC1c1ccco1 (stereo not drawn)  9.84%
8. Cc1ccc(CN2CCOC3(CCCN(C(=O)c4ccco4)C3)C2)s1 (stereo not drawn)  8.56%
9. CN(CCCC#N)C1CCCN(Cc2noc(C3CC3)n2)C1 (stereo not drawn)  7.77%
10. CC1CN(CC(=O)Nc2cccnc2)CCN1c1nccs1 (stereo not drawn)  7.17%
11. CN1CCC(Oc2ccc(NC(=O)c3ccccc3Br)cc2)CC1  7.1%
12. Cn1ccc(C(=O)N2CCCC(Cc3cccc4ncccc34)C2)n1 (stereo not drawn)  5%
13. CC(C)CCc1noc(CN2CCCN(C(=O)c3ccco3)CC2)n1  4.33%
14. Cc1cc(C(=O)NCC2COCc3c(C)nnn3C2)no1 (stereo not drawn)  3.99%
15. CCn1ccnc1CN1CCN(CCOc2ccccc2OC)CC1  3.72%
16. Cn1ncc2c(=O)[nH]c(CN3CCCC3Cc3ccccc3)nc21 (stereo not drawn)  3.61%
17. CN(C)S(=O)(=O)N1CCCC1CC(=O)c1cccs1 (stereo not drawn)  2.64%
18. Cc1ccccc1-c1cncc(C2CCN(C)CC2)n1  2.29%
19. O=C(c1cc(COc2ccc3c(c2)OCO3)[nH]n1)N1CCCC1  2.19%
20. CCn1cnnc1CNC(=O)N1CCC(Cc2cccnc2)CC1  1.86%
21. COc1cc(CNC2CCc3nc(C(C)C)nn3C2)cc2c1OCO2 (stereo not drawn)  1.45%
22. Cc1csc(CNC(=O)NCC(O)c2cccc(Cl)c2)n1 (stereo not drawn)  1.18%
23. CN(C)C(=O)NC1COC2(CCN(Cc3nccn3C)CC2)C1 (stereo not drawn)  0.435%
24. Cc1cnn(CCNCc2ccccc2Oc2cccnc2)c1  -0.251%
25. Cc1cc(C)nc(CCNC(=O)[C@H]2CNC[C@@H](C(=O)N3CCCC3)C2)n1  -0.778%
26. Cn1nc2c(cc1=O)CN(CCc1nc3ccccc3c(=O)[nH]1)CC2  -0.89%
27. CCOCC1CN(Cc2ccoc2)Cc2nn(CC3CC3)cc21 (stereo not drawn)  -1.13%
28. Cc1ccc(=O)n(CC2(O)CCN(Cc3cnc(C)nc3)CC2)n1  -1.5%
29. CCC1=N[C@@]2(CC[C@@H]3CN(Cc4ccccc4F)C[C@@H]32)C(=O)N1CC  -1.67%
30. Cc1noc2nc(C3CCN(Cc4ccncc4)CC3)cc(C(F)F)c12  -1.72%
31. COc1ccc(C(=O)N2CCC(Nc3ccc(C)nn3)CC2)c(F)c1  -1.89%
32. CCCNC(=O)N1CCN(Cc2cc(C)no2)CC1  -2.41%
33. CCOC(=O)C1CCN(C(=O)Cn2ccc3cc(Br)ccc32)CC1  -2.58%
34. O=C(CN1CCC(C(=O)c2cc(F)ccc2F)CC1)NC1CCCC1  -3.6%
35. Cc1noc(Cl)c1CCC(=O)N1CCN(c2ncccn2)CC1  -4.66%
36. COc1cccc2c1ccn2CCC(=O)N1CCCC(C(=O)O)C1 (stereo not drawn)  -4.72%
37. CS(=O)(=O)NCc1nnc2n1CCN(CC1CC1)C2  -4.89%
38. Cc1nc(CN2CCCC(NCc3c(C)nc4sccn34)C2)no1 (stereo not drawn)  -6.92%
39. CCN1C[C@H]2CCN(C(=O)NC3CCCC3)CC[C@H]2S1(=O)=O  -7.67%
